Data from PubChem BioAssay.
Some of the results follow. Calls of active or inactive are those of the source.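 How the source made its calls, unless noted: active means inhibition above the mean over all tested compounds plus 3 SD, which no compound reached; inactive means the rest.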

Legend:
[1] = system: HIV-1 integrase (multimerization); test: stimulation of HIV-1 integrase oligomerization – biochemical, TR-FRET, counter-screen for LEDGF/p75 integration inhibitor project (AID 1053131; in the data active means activation above about 8.9%); conditions: TR-FRET HIV-1 integrase multimerization, at 7.7 µM, hits give high values
[2] = compounds disturbing TR-FRET signal readout – biochemical, HIV-1 IN multimerization, artefact control for LEDGF/p75-dependent integration inhibitor project, confirmation (AID 1053135); conditions: TR-FRET optical interference counterscreen, at 7.7 µM, hits give high values;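 further: 0% = integrase with antibodies and DMSO and 100% = antibodies without integrase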
[3] = system: HIV-1 integrase / human LEDGF/p75 complex; test: blockers of LEDGF/p75-dependent integrase activity – biochemical, TR-FRET, confirmation (AID 1053136; in the data active means inhibition above about 14%); conditions: TR-FRET LEDGF/p75-dependent HIV-1 integration, at 3.7 µM, hits give high values
[4] = target: Glutathione S-transferase omega-1 (Homo sapiens) (UniProt P78417); test: recombinant GSTO1 blockers, retest – biochemical, fluorescence polarization, triplicate, counter-screen for RBBP9 inhibitor project, confirmation (AID 2176;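 active means inhibition above the primary screen's cutoff, its mean inhibition plus 3 SD, cut at about 35% in these data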;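 further: loss of polarization as inhibitors block binding of rhodamine sulfonate ester activity probe; 0% = GSTO1 with DMSO and 100% = wells lacking GSTO1 enzyme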); conditions: recombinant GSTO1, probe fluorescence polarization; at 5.96 µM; hits give high values
Sequence of Glutathione S-transferase omega-1 (Homo sapiens) (P78417 whole entry, looked up, the tested form may be a part): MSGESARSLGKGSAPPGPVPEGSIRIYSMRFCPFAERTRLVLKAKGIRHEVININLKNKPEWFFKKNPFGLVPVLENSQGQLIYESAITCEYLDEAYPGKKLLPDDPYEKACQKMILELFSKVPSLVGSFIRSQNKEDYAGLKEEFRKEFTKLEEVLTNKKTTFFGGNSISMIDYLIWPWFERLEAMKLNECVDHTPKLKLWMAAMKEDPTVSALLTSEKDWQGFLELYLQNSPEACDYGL

[5] = target: Nuclear receptor coactivator 1 (Homo sapiens) (UniProt Q15788); test: NCOA1 GAL4-fusion reporter inhibition – cell-based, luminescence, quadruplicate, confirmation (AID 588820;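 active means mean inhibition above 46.68%, the untreated control wells mean plus 3 SD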;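 further: 0% = DMSO wells and 100% = gossypol 36 µM treated wells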); conditions: HEK293 GAL4-SRC1 luciferase reporter, at 3.6 µM, hits give high values
[6] = repression of VP16-driven luciferase reporter – cell-based, luminescence, high throughput, counter-screen for SRC1 inhibitor project (AID 588824; in the data active means inhibition above about 25%); conditions: cell-based VP16 transactivation luciferase luminescence; at 3.6 µM; hits give high values
[7] = system: Fam108b (Abhd17b) serine hydrolase [Mus musculus]; test: inhibition of Fam108b (Abhd17b) hydrolase – biochemical, fluorescence polarization, triplicate, counter-screen for RBBP9 inhibitor project, confirmation (AID 1978;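 active means inhibition above a limit from the primary screen, the mean over all compounds plus 3 SD, cut at about 19% in these data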;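 further: 0% = median of active Fam108b wells and 100% = catalytically dead S170A mutant; inhibitors free the probe so polarization falls as inhibition rises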); conditions: recombinant Fam108b, FP-Rh probe fluorescence polarization; at 9.51 µM; hits give high values
[8] = target: Platelet-activating factor acetylhydrolase (Homo sapiens) (UniProt Q13093); test: inhibition of plasma PAF acetylhydrolase – biochemical, fluorescence polarization, human, confirmation (AID 463230;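 active means mean inhibition of the triplicate above the hit cutoff set for the earlier primary screen, cut at about 25% in these data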;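 further: 0% = enzyme with DMSO and 100% = wells lacking pPAFAH enzyme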); conditions: recombinant pPAFAH, FP-Rh probe fluorescence polarization; at 3.39 µM; hits give high values
Sequence of Platelet-activating factor acetylhydrolase (Homo sapiens) (Q13093 whole entry, looked up): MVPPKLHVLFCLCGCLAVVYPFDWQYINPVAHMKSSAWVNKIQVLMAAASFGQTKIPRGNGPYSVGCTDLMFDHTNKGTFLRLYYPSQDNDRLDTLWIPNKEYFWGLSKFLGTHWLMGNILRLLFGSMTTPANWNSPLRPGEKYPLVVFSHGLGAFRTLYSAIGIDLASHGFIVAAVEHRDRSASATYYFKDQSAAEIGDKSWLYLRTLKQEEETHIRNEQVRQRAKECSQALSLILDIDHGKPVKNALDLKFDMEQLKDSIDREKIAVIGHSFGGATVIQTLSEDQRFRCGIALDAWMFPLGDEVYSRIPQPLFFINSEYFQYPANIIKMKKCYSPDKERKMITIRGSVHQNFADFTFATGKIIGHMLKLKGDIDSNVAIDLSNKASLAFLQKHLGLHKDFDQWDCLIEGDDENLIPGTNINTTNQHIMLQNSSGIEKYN

[9] = target: Protein-arginine deiminase type-4 (Homo sapiens) (UniProt Q9UM07); test: protein arginine deiminase 4 blockade, retest – biochemical, fluorescence polarization, confirmation (AID 488796;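 active means mean inhibition across replicates above the hit cutoff set by the earlier primary screen, cut at about 15% in these data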;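 further: inhibitors block active-site labeling by the probe so polarization falls; 0% = PAD4 with probe and DMSO and 100% = probe without PAD4 enzyme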); conditions: recombinant PAD4, RCA probe fluorescence polarization; at 6.36 µM; hits give high values
Sequence of Protein-arginine deiminase type-4 (Homo sapiens) (Q9UM07 whole entry, looked up): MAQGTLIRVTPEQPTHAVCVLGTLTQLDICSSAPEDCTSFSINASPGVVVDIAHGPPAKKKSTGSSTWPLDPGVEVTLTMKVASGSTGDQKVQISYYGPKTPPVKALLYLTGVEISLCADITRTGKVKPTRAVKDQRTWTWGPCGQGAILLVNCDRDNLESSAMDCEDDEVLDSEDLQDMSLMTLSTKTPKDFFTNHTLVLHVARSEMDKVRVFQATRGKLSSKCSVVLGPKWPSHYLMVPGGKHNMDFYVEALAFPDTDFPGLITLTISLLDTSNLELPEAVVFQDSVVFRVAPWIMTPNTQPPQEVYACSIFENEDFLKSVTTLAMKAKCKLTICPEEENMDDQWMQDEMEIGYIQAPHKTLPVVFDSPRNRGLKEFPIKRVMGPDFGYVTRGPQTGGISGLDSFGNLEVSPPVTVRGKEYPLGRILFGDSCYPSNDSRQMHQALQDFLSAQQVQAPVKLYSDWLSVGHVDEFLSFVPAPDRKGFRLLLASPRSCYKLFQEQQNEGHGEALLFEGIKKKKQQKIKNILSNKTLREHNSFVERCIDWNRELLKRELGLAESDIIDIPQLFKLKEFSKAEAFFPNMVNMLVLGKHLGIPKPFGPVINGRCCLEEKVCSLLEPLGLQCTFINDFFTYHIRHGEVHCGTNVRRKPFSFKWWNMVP

[10] = BSA probe fluorescence interference – biochemical, TAMRA-labeled BSA, counter-screen for TCR-CD3 interaction inhibitor project (AID 652035; in the data active means inhibition above about 23%;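 further: 0% = buffer low control and 100% = reference high control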); conditions: TAMRA-labeled BSA probe fluorescence counterscreen; at 9.4 µM; hits give high values
[11] = system: T-cell receptor (TCR)-CD3 interaction, human; test: blockers of TCR binding to CD3 – biochemical, fluorescence, TAMRA-labeled TCR probe, confirmation (AID 652036; in the data active means inhibition above about 19%); conditions: TAMRA-labeled TCR probe fluorescence binding assay; at 9.4 µM; hits give high values
[12] = target: (Lyso)-N-acylphosphatidylethanolamine lipase (Mus musculus) (UniProt Q8VD66); test: mouse ABHD4 hydrolase blockers, triplicate – biochemical, fluorescence polarization, confirmation (AID 720658;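 active means mean inhibition across replicates above the hit cutoff set in the primary screen, cut at about 30% in these data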;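 further: 0% = wild-type ABHD4 with DMSO and 100% = catalytically dead S159A mutant with DMSO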); conditions: purified mABHD4, FP-Rh probe fluorescence polarization; at 8.92 µM; hits give high values
Sequence of (Lyso)-N-acylphosphatidylethanolamine lipase (Mus musculus) (Q8VD66 whole entry, looked up): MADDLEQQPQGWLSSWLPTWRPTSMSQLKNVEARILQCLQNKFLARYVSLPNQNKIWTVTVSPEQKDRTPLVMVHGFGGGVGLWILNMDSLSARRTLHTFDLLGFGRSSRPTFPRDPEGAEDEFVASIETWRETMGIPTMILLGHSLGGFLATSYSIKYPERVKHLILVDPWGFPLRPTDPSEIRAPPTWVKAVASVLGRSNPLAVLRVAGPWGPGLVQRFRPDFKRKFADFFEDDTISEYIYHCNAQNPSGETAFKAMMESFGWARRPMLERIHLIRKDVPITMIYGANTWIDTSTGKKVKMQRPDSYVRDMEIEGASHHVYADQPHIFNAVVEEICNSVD

[13] = target: Oxysterols receptor LXR-beta (Homo sapiens) (UniProt P55055); test: nonspecific reporter activation via LXR – cell-based, luminescence, HEK293, H. contortus campaign, counter-screen for hcDAF-12 agonist project, confirmation (AID 743027;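 active means mean percent activation of the reporter above a cutoff set as the average over tested compounds plus their standard deviation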); conditions: HEK293 Gal4-LXR tk-luc reporter, 24 h, at 6.8 µM, hits give high values, normalized: DMSO 0%, positive control 100%
[14] = system: Nuclear hormone receptor DAF-12 (Haemonchus contortus); test: hcDAF-12 luciferase reporter activation, retest – cell-based, luminescence, HEK293, lit1-tk-luc, triplicate, confirmation (AID 743032;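 active means mean activation across triplicate tests above the threshold derived from the earlier primary screen, cut at about 5.5% in these data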;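 further: 0% = DMSO only wells and 100% = 3 µM Δ7-dafachronic acid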); conditions: HEK293 hcDAF-12 lit1-tk-luc reporter, at 6.8 µM, hits give high values, % of Δ7-dafachronic acid response
[15] = target: Bcl-2-like protein 1 (Homo sapiens) (UniProt Q07817); test: Bcl-xL BH3-peptide displacement, hit confirmation – biochemical, fluorescence polarization, counter-screen for MCL1 inhibitor project (AID 2166;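 active means inhibition above a cutoff equal to the mean inhibition of all tested compounds plus 3 SD, cut at about 30% in these data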); conditions: GST-Bcl-xL / FITC-Bim BH3 peptide FP binding; at 10.9 µM; hits give high values
Sequence of Bcl-2-like protein 1 (Homo sapiens) (Q07817 whole entry, looked up): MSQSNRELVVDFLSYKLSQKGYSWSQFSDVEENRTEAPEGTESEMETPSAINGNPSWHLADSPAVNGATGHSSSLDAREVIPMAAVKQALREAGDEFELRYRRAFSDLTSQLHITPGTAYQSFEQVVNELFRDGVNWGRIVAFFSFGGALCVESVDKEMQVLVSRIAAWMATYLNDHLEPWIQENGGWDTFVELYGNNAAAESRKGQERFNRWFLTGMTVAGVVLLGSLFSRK

[16] = target: Induced myeloid leukemia cell differentiation protein Mcl-1 (Homo sapiens) (UniProt Q07820); test: MCL1-BIM peptide interaction disruptors – biochemical, fluorescence polarization, triplicate, confirmation (AID 2168;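 active means inhibition above the average of all tested compounds plus 3 SD, cut at about 40% in these data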;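 further: 0% = DMSO wells and 100% = unlabeled Bim-BH3 control peptide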); conditions: GST-MCL1 / FITC-Bim-BH3 fluorescence polarization; at 10.9 µM; hits give high values
Sequence of Induced myeloid leukemia cell differentiation protein Mcl-1 (Homo sapiens) (Q07820 whole entry, looked up): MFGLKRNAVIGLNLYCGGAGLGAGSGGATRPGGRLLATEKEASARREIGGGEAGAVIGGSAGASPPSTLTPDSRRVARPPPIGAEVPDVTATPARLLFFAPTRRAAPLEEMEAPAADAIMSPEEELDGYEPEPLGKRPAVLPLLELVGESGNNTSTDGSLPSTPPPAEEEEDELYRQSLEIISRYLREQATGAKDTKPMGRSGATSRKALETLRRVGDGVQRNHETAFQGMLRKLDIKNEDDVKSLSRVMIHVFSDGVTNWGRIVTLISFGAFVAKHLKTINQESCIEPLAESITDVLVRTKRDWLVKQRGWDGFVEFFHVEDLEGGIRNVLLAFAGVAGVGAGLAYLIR

[17] = target: Serine protease HTRA1 (Homo sapiens) (UniProt Q92743); test: confirming inhibition of human HTRA1 – biochemical, fluorescence polarization, confirmation (AID 540248;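 active means mean inhibition over three repeats above a set limit taken from the earlier primary screen, cut at about 37% in these data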;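 further: 0% = HTRA1 with DMSO and 100% = wells lacking HTRA1; inhibitors block probe binding so polarization drops and inhibition rises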); conditions: recombinant HTRA1, FP-rhodamine activity-based probe, at 5.96 µM, hits give high values
[18] = target: Peroxisome proliferator-activated receptor gamma (Homo sapiens) (UniProt P37231); test: retested PPARg-SRC-2 recruitment enhancers – biochemical, HTS, confirmation (AID 1297; in the data active means activation above about 22%;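 further: 0% = vehicle alone and 100% = reference agonist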); conditions: biochemical SRC-2 recruitment by PPARgamma; at 8 µM; hits give high values
Sequence of Peroxisome proliferator-activated receptor gamma (Homo sapiens) (P37231 whole entry, looked up): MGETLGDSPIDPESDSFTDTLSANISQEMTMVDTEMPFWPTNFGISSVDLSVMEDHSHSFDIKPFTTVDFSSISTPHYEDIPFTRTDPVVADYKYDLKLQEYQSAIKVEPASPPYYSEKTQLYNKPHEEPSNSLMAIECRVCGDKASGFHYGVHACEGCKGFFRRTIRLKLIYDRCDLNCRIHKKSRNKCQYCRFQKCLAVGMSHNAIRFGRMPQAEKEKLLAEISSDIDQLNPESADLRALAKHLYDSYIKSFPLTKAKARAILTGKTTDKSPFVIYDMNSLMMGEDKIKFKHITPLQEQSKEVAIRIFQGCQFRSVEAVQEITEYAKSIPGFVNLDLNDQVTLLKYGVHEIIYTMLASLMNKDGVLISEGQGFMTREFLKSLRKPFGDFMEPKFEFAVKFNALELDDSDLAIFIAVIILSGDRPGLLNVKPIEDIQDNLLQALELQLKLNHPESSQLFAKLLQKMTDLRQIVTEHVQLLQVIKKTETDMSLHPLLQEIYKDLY

[19] = target: Peroxisome proliferator-activated receptor gamma (Homo sapiens) (UniProt P37231); test: retest of SRC-1 recruitment enhancers for PPARgamma – biochemical, confirmation (AID 1300; in the data active means activation above about 20%;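 further: 0% = vehicle wells and 100% = reference agonist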); conditions: PPARgamma–SRC-1 coactivator recruitment biochemical assay; at 8 µM; hits give high values
[20] = target: Peroxisome proliferator-activated receptor gamma (Homo sapiens) + Nuclear receptor coactivator 3 (Homo sapiens) (UniProt P37231+Q9Y6Q9); test: agonists promoting SRC-3 binding to PPARgamma – biochemical, confirmation (AID 1301; in the data active means activation above about 24%;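 further: 0% = vehicle wells and 100% = reference agonist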); conditions: biochemical PPARgamma-SRC-3 coactivator recruitment, agonist mode; at 8 µM; hits give high values
Sequence of Peroxisome proliferator-activated receptor gamma (Homo sapiens) + Nuclear receptor coactivator 3 (Homo sapiens) (P37231 whole entry, looked up): as above
Sequence of Peroxisome proliferator-activated receptor gamma (Homo sapiens) + Nuclear receptor coactivator 3 (Homo sapiens) (Q9Y6Q9 whole entry, looked up): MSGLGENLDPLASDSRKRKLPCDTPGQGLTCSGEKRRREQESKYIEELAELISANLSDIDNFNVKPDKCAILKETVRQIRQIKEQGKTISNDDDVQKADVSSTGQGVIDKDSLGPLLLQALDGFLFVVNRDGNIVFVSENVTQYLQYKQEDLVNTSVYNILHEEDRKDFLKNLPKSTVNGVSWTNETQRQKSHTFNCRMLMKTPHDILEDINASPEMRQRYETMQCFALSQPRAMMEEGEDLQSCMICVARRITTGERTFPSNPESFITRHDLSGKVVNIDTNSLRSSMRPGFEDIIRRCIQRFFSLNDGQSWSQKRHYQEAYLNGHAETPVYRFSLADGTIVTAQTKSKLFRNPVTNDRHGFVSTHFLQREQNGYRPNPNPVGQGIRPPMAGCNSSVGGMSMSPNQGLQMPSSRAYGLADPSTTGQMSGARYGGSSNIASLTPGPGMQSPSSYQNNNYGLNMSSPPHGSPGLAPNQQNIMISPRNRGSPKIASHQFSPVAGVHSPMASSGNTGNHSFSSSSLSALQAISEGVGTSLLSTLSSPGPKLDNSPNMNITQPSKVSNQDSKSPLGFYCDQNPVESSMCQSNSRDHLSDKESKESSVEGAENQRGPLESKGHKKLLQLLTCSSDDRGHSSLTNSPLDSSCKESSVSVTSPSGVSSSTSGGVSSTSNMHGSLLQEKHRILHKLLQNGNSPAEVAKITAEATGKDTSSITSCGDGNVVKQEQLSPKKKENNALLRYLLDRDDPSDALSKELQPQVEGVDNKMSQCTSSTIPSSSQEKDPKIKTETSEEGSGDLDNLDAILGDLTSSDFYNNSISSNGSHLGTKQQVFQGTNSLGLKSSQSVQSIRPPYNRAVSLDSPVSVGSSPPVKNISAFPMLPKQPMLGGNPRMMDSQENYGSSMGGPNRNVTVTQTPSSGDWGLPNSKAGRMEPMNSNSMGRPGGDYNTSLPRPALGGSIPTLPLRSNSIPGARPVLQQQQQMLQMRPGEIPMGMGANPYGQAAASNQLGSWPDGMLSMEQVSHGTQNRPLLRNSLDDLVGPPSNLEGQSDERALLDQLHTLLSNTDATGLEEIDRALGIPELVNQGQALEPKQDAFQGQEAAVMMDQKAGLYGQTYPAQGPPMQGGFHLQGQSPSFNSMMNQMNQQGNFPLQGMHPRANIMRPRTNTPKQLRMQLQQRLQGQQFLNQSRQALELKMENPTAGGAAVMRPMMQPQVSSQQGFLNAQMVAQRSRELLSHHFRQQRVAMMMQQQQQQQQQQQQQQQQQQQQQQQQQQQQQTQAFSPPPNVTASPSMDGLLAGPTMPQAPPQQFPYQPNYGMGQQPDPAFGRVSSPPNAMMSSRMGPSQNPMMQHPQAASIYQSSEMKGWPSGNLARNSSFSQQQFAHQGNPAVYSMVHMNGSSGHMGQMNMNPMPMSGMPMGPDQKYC

COc1cc(NC(=O)COC(=O)c2ccc([N+](=O)[O-])s2)cc(OC)c1OC
active: inhibition [3] 51.5%
inactive: activation [1] -0.28% | inhibition [2] 1.01%

Cc1oc2c(c1C(=O)N1CCOCC1)C(=O)c1ccccc1C2=O
inactive: inhibition [4] 29.9% | inhibition [5] -13.7% | inhibition [6] 6.29% | activation [1] -2.24% | inhibition [2] 11.3%
active: inhibition [3] 20.2%

CCOC(=O)c1c(C)oc2cc(Sc3ccccc3)c(O)c(O)c12
inactive: inhibition [4] 5.29% | activation [1] 0.78% | inhibition [2] -2.84% | inhibition [3] -5.02%

C=CCN1C(=O)C(O)(CC(=O)c2ccccn2)c2ccccc21 (stereo not drawn)
inactive: activation [1] 0.97% | inhibition [2] -4.84% | inhibition [3] 0.38%

Nc1ccc2nc3c(=O)[nH]c(=S)[nH]c3nc2c1
inactive: inhibition [10] 10.6% | inhibition [2] -245%
active: inhibition [7] 44.2% | inhibition [4] 62% | inhibition [8] 32.2% | inhibition [9] 45.3% | inhibition [11] 120% | inhibition [12] 53.5% | activation [1] 48.6% | inhibition [3] 83%

CCN(CC)CCOc1ccc2c(c1)C(=NNC(=O)c1ccccn1)c1cc(OCCN(CC)CC)ccc1-2
inactive: activation [1] 2.34% | inhibition [2] -8.61% | inhibition [3] 6.51%

CC(=O)c1nc2ccccc2n1Cc1ccccc1
inactive: activation [1] -0.46% | inhibition [2] 2.34% | inhibition [3] -4.4%

CCOc1cccc(=O)c2c(C)n(CC3CCCO3)c(C)c12 (stereo not drawn)
inactive: activation [1] 2.93% | inhibition [2] -10.4% | inhibition [3] 4.91%

COC(=O)C1=C(C)N(C)C(=O)NC1c1ccc([N+](=O)[O-])o1 (stereo not drawn)
inactive: activation [1] 0.76% | inhibition [2] -3.75% | inhibition [3] 0.3%

CC(C)Cn1c(N)c(C(=O)NCc2cccs2)c2nc3ccccc3nc21
inactive: inhibition [4] -4.29% | activation [1] 3.66% | inhibition [2] -13.3% | inhibition [3] -3.17%

COc1c(O)cc2oc(-c3ccc(O)c(O)c3)cc(=O)c2c1O
inactive: inhibition [2] -81.9%
active: activation [1] 16.2% | inhibition [3] 89.6%

CN(C)/C=C/C(=O)c1cnc2sccn2c1=O
inactive: activation [1] 0.96% | inhibition [2] -3.51% | inhibition [3] 1.19%

c1ccc(C2=Nc3cccc4cccc(c34)N2)cc1
inactive: inhibition [7] 6.39% | activation [13] -0.31% | activation [14] 3.48% | activation [1] 4.54% | inhibition [2] -16.1% | inhibition [3] 8.24%

CN(C(=O)COC(=O)c1cc(-c2ccco2)nc2ccccc12)C1CCS(=O)(=O)C1 (stereo not drawn)
inactive: inhibition [10] 3.94% | inhibition [2] -121%
active: inhibition [15] 34.6% | inhibition [16] 95.6% | inhibition [4] 38.5% | inhibition [11] 28.1% | activation [1] 24.1% | inhibition [3] 53.3%

C=CCn1c(=S)[nH]c2scc(-c3ccco3)c2c1=O
inactive: inhibition [15] 23.3% | inhibition [16] 37.9% | inhibition [8] 14.1% | activation [1] 4.85% | inhibition [2] -24.4%
active: inhibition [7] 78.1% | inhibition [3] 75.9%

Oc1ccc(N=Cc2sc3ccccc3c2Cl)cc1
inactive: inhibition [4] 12.2% | inhibition [9] 3% | inhibition [10] 13.2% | inhibition [11] 7.56% | inhibition [12] -6.63% | inhibition [2] -37.1%
active: inhibition [17] 50.3% | activation [1] 10.4% | inhibition [3] 55.2%

CN(C)c1ccc(N/C=C/C(=O)C(F)(F)F)cc1
inactive: activation [18] 21.7% | activation [19] 15.3% | activation [20] 12.7% | inhibition [4] 6.83% | inhibition [8] -0.71% | inhibition [9] 1.99% | inhibition [17] 5.14% | inhibition [10] 0.92% | inhibition [11] 2.09% | inhibition [12] 2.7% | inhibition [2] -51.7% | inhibition [3] 0%
active: activation [1] 14.5%

Clc1ccc(C2=CSC3=Nc4cccc5cccc(c45)N23)cc1
active: inhibition [4] 85.1% | inhibition [12] 37.5% | inhibition [3] 24.5%
inactive: inhibition [9] -2.56% | inhibition [17] 13.7% | activation [1] 2.48% | inhibition [2] -8.94%

CC(=O)OCC1(O)CC23CCC4c5ccoc5CCC4(C)C2CCC1C3 (stereo not drawn)
inactive: activation [1] 0.06% | inhibition [2] -0.26% | inhibition [3] 9.45%

Cc1ccc(N=C2NC(=O)/C(=C/C=C/c3ccco3)S2)cc1C
inactive: inhibition [2] -49.5%
active: inhibition [8] 31.1% | activation [1] 13.8% | inhibition [3] 45.2%

O=C(O)c1ccc(NN=CC2=C(N3CCOCC3)/C(=C/c3ccccc3)CC2)cc1
inactive: activation [1] 3.07% | inhibition [2] -10.9%
active: inhibition [3] 16.6%

COc1ccc(S(=O)(=O)/N=C2\C=C(NS(=O)(=O)c3ccccc3)C(=O)c3ccccc32)cc1
active: inhibition [4] 72.9%
inactive: activation [1] -2.79% | inhibition [2] 10% | inhibition [3] 5.95%

C[C@H]([C@@H](O)[C@@H](O)[C@@H](C)C(C)(C)C)[C@H]1CC[C@H]2C3CC[C@H]4C[C@H](OS(=O)(=O)O)[C@@H](OS(=O)(=O)O)C[C@]4(C)[C@H]3CC[C@]12C (stereo partly drawn)
inactive: activation [1] -1.87% | inhibition [2] 6.58%
active: inhibition [3] 32.4%

CN(CC(=O)Nc1ccc(S(=O)(=O)N2CCCC2)cc1)Cc1ccc(Cl)c(Cl)c1
inactive: activation [1] 3.77% | inhibition [2] -13.1% | inhibition [3] 5.4%
